CHT allo act: human CHT allosteric activation. Q9GZV3. 310,000 tested, 0.49% active. B-score at 10 µM. CHT-expressing cells, membrane potential dye, choline EC20; stronger effect = higher value; LV-AA mutant CHT in HEK293 cells;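 active means initial fluorescence not abnormally high and integrated response B-score, plate-corrected, over 3 SD above library mean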
Target sequence (Q9GZV3 whole entry, looked up): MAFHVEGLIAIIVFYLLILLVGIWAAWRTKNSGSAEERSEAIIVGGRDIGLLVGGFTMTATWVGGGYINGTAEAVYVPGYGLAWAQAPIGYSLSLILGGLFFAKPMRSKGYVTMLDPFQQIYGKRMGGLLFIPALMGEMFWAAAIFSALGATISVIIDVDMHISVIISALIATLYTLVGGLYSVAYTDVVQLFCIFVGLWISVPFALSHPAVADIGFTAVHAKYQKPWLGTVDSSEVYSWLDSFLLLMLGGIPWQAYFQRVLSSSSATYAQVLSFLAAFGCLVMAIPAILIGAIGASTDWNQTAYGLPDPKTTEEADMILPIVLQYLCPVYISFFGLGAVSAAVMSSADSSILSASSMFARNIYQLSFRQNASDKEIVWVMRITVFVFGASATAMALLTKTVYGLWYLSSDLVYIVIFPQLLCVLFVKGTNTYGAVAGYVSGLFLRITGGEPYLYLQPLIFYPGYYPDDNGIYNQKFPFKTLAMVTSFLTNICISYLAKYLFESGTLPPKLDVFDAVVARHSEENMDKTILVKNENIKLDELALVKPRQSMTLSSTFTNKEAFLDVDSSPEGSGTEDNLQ
CHT inh: human CHT choline transport inhibition | Q9GZV3 | CHT-expressing cells, membrane potential dye, choline response; stronger effect = lower value | 310,000 tested, 0.86% active | B-score at 10 µM;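 active means B-score over 3 SD under the library average, and starting fluorescence ratio not unusually high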;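 further: choline stimulus applied at its EC90 after an EC20 pre-addition; B-score computed on integrated fluorescence ratio after choline addition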
TMEM16A inh: blocks the mouse calcium-activated chloride channel TMEM16A | Q8BHY3 | HEK293 TMEM16A/YFP iodide influx fluorescence, ionomycin | normalized B-score (activity score, 25-100; higher = stronger inhibition) at 10 µM | 310,000 tested, 1.2% active | AID 588511;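 active means ratio plate-corrected score three or more library SD toward inhibition, starting fluorescence score within five deviations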;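 further: score derived from kinetic fluorescence span divided by baseline fluorescence per well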
ANO1 activ: activators or potentiators of mouse TMEM16A chloride channel; 340,000 tested, 0.3% active; AID 623877; B-score at 10 µM; HEK293 TMEM16A/YFP-H148Q/I152L, iodide quench fluorescence; stronger effect = lower value; Q8BHY3;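 active means fluorescence-ratio B-score plate-corrected deviation score at least 3 library SD below zero, with starting fluorescence score within 5 deviations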;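 further: channel opened by trigger with iodide after compound preincubation; score built on the fluorescence ratio of max minus min over baseline; more negative score means more quench and so TMEM16A activation or potentiation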
CHT activ conf: confirmation of human choline transporter (CHT) activators | shares compounds with CHT allo act | CHT-expressing cells, membrane potential dye fluorescence (FDSS); % of choline EC20–EC90 response window; HEK293 expressing CHT LV-AA mutant; choline added at its EC20 | activation, % at 10 µM | 2,500 tested, 91% active;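 active means primary screen active, with duplicate mean activation above negative control mean plus 3 SD, cut at about 11% in these data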
HEK293 MP dye: CHT activator counter-screen hit in parental HEK293 cells; AID 623908; membrane potential dye fluorescence (FDSS); measured after EC20 choline addition; 2,500 tested, 62% active; ratio readout change at 10 µM, hits read low; shares compounds with CHT allo act;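 active means duplicate-averaged ratio beyond 3 SD from buffer wells, up or down, though filed actives are nearly all decreases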
* marks the source's active call; other numbers are inactive results; i = inactive; x = no result given. An excerpt weighted towards active compounds, which were near 2.3% of everything screened.

SMILES	CHT allo act	CHT inh	TMEM16A inh	ANO1 activ	CHT activ conf	HEK293 MP dye
CCOC(=O)c1ccc2nc(C)cc(Nc3cccc(C(=O)O)c3)c2c1	i	i	i	x	27*	-25*
CN1C(=O)c2c(sc3c2CC(C)(C)SC3)N2CCN=C12	15*	i	i	i	60*	-55*
COc1ccc(CC(=O)Nc2cccc(-c3nnc(-c4ccccc4)o3)c2)cc1OC	x	x	x	i	x	x
CCn1cc(S(=O)(=O)c2ccc(OC)cc2)c(=O)c2cc(F)c(N3CCN(C)CC3)cc21	i	i	i	i	59*	-48*
COc1ccc(N2CCN(C(=O)CC3NC4CCCCC4NC3=O)CC2)cc1 (stereo unspecified)	i	i	i	i	x	x
Cn1c(/C=N/n2cnnc2)nc2ccccc21	6.5*	i	i	i	60*	-48*
COc1ccccc1OCC(=O)Nc1ccc2c(c1)n(C)c(=O)n2C	6.6*	i	i	i	63*	-53*
O=C(Nc1cccc(-c2nc3cccnc3s2)c1)C1c2ccccc2Oc2ccccc21	x	x	x	i	x	x
O=C(COc1ccc(S(=O)(=O)N2CCOCC2)cc1)NCc1ccccn1	i	i	i	i	x	x
CCCN(CC(=O)Nc1ccccc1OC)C(=O)Cn1c(=O)oc2ccccc21	x	x	x	i	x	x
N#Cc1cc(Sc2ccccn2)c([N+](=O)[O-])cc1C#N	i	i	i	i	46*	-41*
Cc1csc(NC(=O)C(F)(F)F)n1	i	i	i	i	x	x
Cc1nc(C)c(C(=O)N/N=C/c2cc(Br)ccc2O)s1	i	i	i	i	x	x
CCN(CC)S(=O)(=O)c1ccc2c(c1)[nH]c(=S)n2CC	i	i	i	i	x	x
COc1cccc(Oc2ccc(S(=O)(=O)N3CCOCC3)cc2[N+](=O)[O-])c1	x	x	x	i	x	x
C=CCNC(=O)c1ccc2c3n(nc2c1)-c1ccc(Cl)cc1CO3	6.5*	i	i	i	15*	-20*
Cn1c(=N)n(CC(=O)c2ccc(Br)cc2)c2ccccc21	i	i	i	i	x	x
CN1CCN(c2nc3c(c(=O)[nH]c(=O)n3C)n2CCSc2nc3ccccc3s2)CC1	9.2*	i	i	i	50*	-55*
CC(=O)COc1ccccc1OC(=O)c1ccco1	i	i	i	i	-1	i
Cc1ccn2cc(CCNS(=O)(=O)c3ccc4ccccc4c3)nc2c1	i	i	i	i	x	x
CNC(=O)COc1coc(CN2CCN(c3ccc(OC)cc3)CC2)cc1=O	i	i	i	i	x	x
Cc1nc(C)c(C(=O)OC(C)C(=O)Nc2ccc(F)cc2)s1 (stereo unspecified)	x	x	x	i	x	x
CN1CC[n+]2cnc3ccccc3c21	12*	i	i	i	79*	-72*
N=C1C(c2ccc(Br)cc2)=C(O)C2CCc3ccccc3N12 (stereo unspecified)	13*	i	i	i	55*	-67*
CC(C)C1Oc2ccccc2N(CC(=O)NC2CCCCC2)C1=O (stereo unspecified)	i	i	i	i	9.8*	i
CSCCC(NC(=O)c1ccc(Cl)cc1)C(=O)OCC(=O)NCc1ccco1 (stereo unspecified)	i	i	i	i	x	x
Cc1cc(NCCNC2=CC(=O)CCC2)nc2ccccc12	i	i	i	i	48*	-47*
CCS(=O)(=O)N1CCC(NC(=O)C(Cc2ccc(OC)c(OC)c2)NC(C)=O)CC1 (stereo unspecified)	i	i	i	i	x	x
Cc1cc(C)nc(NC(N)=NC(C)c2ccccc2)n1 (stereo unspecified)	6.3*	i	i	x	45*	-34*

Source: PubChem (Johns Hopkins Ion Channel Center)
